Measured values published in PubChem BioAssay AID588675 (Johns Hopkins Ion Channel Center, 2011).
The campaign covered roughly 310,000 compounds. About 1,900 (0.61%) were called active.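 Rule for the calls: active = plate-corrected calcium response at least 3 library SD above typical, normal starting fluorescence, not activating the receptor alone; inactive = the rest.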 Many of the other results were omitted from the sample, so actives are more common in it than they were.

Target: Mas-related G-protein coupled receptor member X1 (Homo sapiens) (UniProt Q96LB2)
Experiment: allosteric enhancers of human MrgX1 signaling – HEK293 cells, Fluo-4 calcium flux, primary screen (AID 588675);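 note: compound read alongside a low EC10 to EC30 dose of BAM8-22 agonist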;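 for B-score: peak minus trough fluorescence over baseline measured at the second addition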
Settings: MrgX1-HEK293, Fluo-4 calcium flux, FDSS, at 10 µM; hits give high values

Mas-related G-protein coupled receptor member X1 (Homo sapiens), sequence (Q96LB2 whole entry, looked up): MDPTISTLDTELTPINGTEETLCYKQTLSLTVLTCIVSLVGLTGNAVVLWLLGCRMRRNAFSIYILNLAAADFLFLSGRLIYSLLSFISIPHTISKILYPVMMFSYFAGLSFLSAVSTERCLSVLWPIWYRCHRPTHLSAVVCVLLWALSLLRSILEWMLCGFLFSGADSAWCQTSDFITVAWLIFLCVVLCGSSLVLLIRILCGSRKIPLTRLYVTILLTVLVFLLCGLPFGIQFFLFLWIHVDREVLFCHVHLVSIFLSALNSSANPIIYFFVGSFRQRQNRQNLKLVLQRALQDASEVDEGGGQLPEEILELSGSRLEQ

Question: For `CN(C)S(=O)(=O)Oc1ccccc1C(=O)Nc1ccccc1Cl`, which B-score is on record?
Answer: inactive

Question: `Cn1c(=O)n(C)c2cc(S(=O)(=O)N3CCCc4ccccc43)ccc21` was tested. Which B-score did it give?
Answer: inactive

Question: For `CC(=O)Nc1cccc(OCC(=O)/C=C2\N(C)c3ccccc3C2(C)C)c1`, which B-score is on record?
Answer: 6.96 (active)

Question: `Cc1ccc(-c2cc(C(=O)N/N=C/C=C/c3ccccc3)n[nH]2)o1` was tested. Which B-score did it give?
Answer: inactive

Question: Which B-score does the source give for `N#CCCCn1c(O)c(N=NC(=O)C(O)c2ccccc2)c2ccccc21` (stereo not given) here?
Answer: inactive

Question: For `CCOC(=O)c1cccc(NC(=O)C2CCN(c3ncnc4c3nc3n4CCCCC3)CC2)c1`, which B-score is on record?
Answer: inactive

Question: With `O=C(Oc1ccc(Br)cc1C(=S)N1CCOCC1)c1cccc([N+](=O)[O-])c1` as the compound, how does the B-score read?
Answer: inactive

Question: With `CC(C)CC(=O)N/C(N)=N/c1nc2ccccc2s1` as the compound, how does the B-score read?
Answer: 12.9 (active)

Question: For `CS(=O)(=O)Nc1ccc(C(=O)N2CCCC2)cc1`, which B-score is on record?
Answer: inactive

Question: How did the B-score turn out when `O=C(C[n+]1cc(Br)cc2ccccc21)c1ccc(F)cc1` was run?
Answer: 9.24 (active)

Question: Which B-score does the source give for `O=C(COCc1cc(-c2ccc3c(c2)OCO3)on1)N1CCN(c2cccc(Cl)c2)CC1` here?
Answer: inactive

Question: How did the B-score turn out when `COC(=O)c1ccc(NC(=O)C(C)N2C(=O)c3ccccc3C2=O)cc1` (stereo not given) was run?
Answer: inactive

Question: For `C/C(=N\Nc1nc2ccccc2[nH]1)c1cccs1`, which B-score is on record?
Answer: inactive

Question: How did the B-score turn out when `OCCn1c(-c2ccccc2)csc1=Nc1ccccc1` was run?
Answer: 14.7 (active)

Question: With `CCN(c1cccc(C)c1)S(=O)(=O)c1ccc(-c2coc(C)n2)cc1` as the compound, how does the B-score read?
Answer: 8.56 (active)

Question: With `Cn1nc(C(F)(F)F)c(-c2ccc(F)cc2)c1NC(=O)CSCC(=O)O` as the compound, how does the B-score read?
Answer: inactive

Question: Which B-score does the source give for `COc1cccc(NC(=O)NCCN2CCCCC2)c1` here?
Answer: inactive

Question: How did the B-score turn out when `Cc1ccc(S(=O)(=O)N2[C@@H](c3cccc(Cl)c3)C(C(=O)O)=CC[C@H]2c2ccc(Cl)c(Cl)c2)cc1` was run?
Answer: inactive

Question: With `CCS(=O)(=O)C1=NSC2=NC(=O)/C(=C\c3ccc(OS(=O)(=O)c4ccccc4)cc3)C(=N)N21` as the compound, how does the B-score read?
Answer: 24.2 (active)

Question: For `Cc1cccc(N2CCN(C(=O)COCc3cc(-c4ccc5c(c4)OCO5)on3)CC2)c1C`, which B-score is on record?
Answer: inactive

Question: With `Cc1c(CC(=O)NCCCCCC(=O)O)c(=O)oc2cc3occ(-c4ccccc4)c3cc12` as the compound, how does the B-score read?
Answer: inactive

Question: `CC(C)CC(=O)NC(=S)NCc1ccccc1` was tested. Which B-score did it give?
Answer: inactive

Question: How did the B-score turn out when `O=C(CNC(=O)OCc1ccccc1)Oc1cc2oc(=O)cc(-c3ccccc3)c2cc1Cl` was run?
Answer: inactive

Question: Which B-score does the source give for `COc1cccc(-c2cnc(OC(C)(C)C)nc2OC(C)(C)C)c1` here?
Answer: 6.93 (active)

Question: For `CC(C)Nc1nnc(SCC(=O)/C=C2\N(C)c3ccccc3C2(C)C)s1`, which B-score is on record?
Answer: inactive

Question: `COc1cc(/C=C(\C#N)c2nc3ccccc3[nH]2)ccc1O` was tested. Which B-score did it give?
Answer: inactive

Question: How did the B-score turn out when `Cc1nc2ccccc2n1CC(O)c1ccccc1` (stereo not given) was run?
Answer: inactive

Question: `CCOC(=O)c1ccc(N=C2SC(C(=O)NC)CC(=O)N2CCc2ccccc2)cc1` (stereo not given) was tested. Which B-score did it give?
Answer: inactive

Question: With `S=C(NCCc1ccccc1)NCC1CCCO1` (stereo not given) as the compound, how does the B-score read?
Answer: inactive

Question: `O=C(Nc1ccccc1N1CCOCC1)c1csc2c1CCCC2` was tested. Which B-score did it give?
Answer: 12 (active)

Question: For `CC(C)(C)c1ccc(Oc2ccc(N)cc2)cc1`, which B-score is on record?
Answer: inactive

Question: For `Cc1cc(NC(=O)OC(C)C)ccc1-c1ccc(NC(=O)OC(C)C)cc1C`, which B-score is on record?
Answer: inactive

Question: With `CCOCc1nnc(NC(=O)CSc2ccc(C)cc2)s1` as the compound, how does the B-score read?
Answer: inactive

Question: `CCN(CC(=O)NC1CCS(=O)(=O)C1)S(=O)(=O)c1ccccc1` (stereo not given) was tested. Which B-score did it give?
Answer: inactive

Question: `COc1ccc(Cl)cc1NC(=O)CCS(=O)(=O)c1ccc(Br)cc1` was tested. Which B-score did it give?
Answer: inactive

Question: How did the B-score turn out when `CCOC(=O)N1CCN(C(=O)COCc2cc(-c3ccc4c(c3)OCO4)on2)CC1` was run?
Answer: 6.93 (active)

Question: `O=C1CCCCN1CCCC(=O)N1CCCC(Nc2ccc(F)cc2)C1` (stereo not given) was tested. Which B-score did it give?
Answer: inactive

Question: Which B-score does the source give for `CSc1ccc(CN2C(=O)NC3(CCCCCC3)C2=O)cc1` here?
Answer: inactive

Question: With `COC1(C2=NCCN2)COc2ccccc2O1` (stereo not given) as the compound, how does the B-score read?
Answer: inactive

Question: For `O=C1c2ccccc2C2=Nc3ccccc3SC(c3ccccc3F)C12` (stereo not given), which B-score is on record?
Answer: 13.4 (active)

Question: For `Cc1cc2ncn(CCCCOc3ccccc3)c2cc1C`, which B-score is on record?
Answer: 10.8 (active)

Question: `N#C/C(=C1/CCCN1)c1ccccn1` was tested. Which B-score did it give?
Answer: inactive

Question: With `Cc1cccc(C)c1NC(=O)N1CC=C(n2c(=O)[nH]c3ccccc32)CC1` as the compound, how does the B-score read?
Answer: inactive

Question: With `Cc1c(C(=O)N(C)CCc2cnn(C)c2)oc2c(F)cccc12` as the compound, how does the B-score read?
Answer: inactive

Question: With `COc1ccc(C/C(C)=N/NC(=O)c2ccncc2)cc1` as the compound, how does the B-score read?
Answer: inactive

Question: How did the B-score turn out when `N/C(=N\OC(=O)CCn1cccc(C(F)(F)F)c1=O)c1ccc(OC(F)(F)F)cc1` was run?
Answer: inactive

Question: With `CC(OC(=O)CNS(=O)(=O)/C=C/c1ccccc1)C(=O)Nc1ccc(S(=O)(=O)N2CCCC2)cc1` (stereo not given) as the compound, how does the B-score read?
Answer: inactive

Question: `Cc1ccc(SCC(=O)c2cc(C)c(OC(=S)N(C)C)c(C)c2)cc1` was tested. Which B-score did it give?
Answer: inactive

Question: How did the B-score turn out when `CC1(C)C=Cc2c(ccc3c2OC[C@@H](c2ccc(O)cc2O)C3)O1` was run?
Answer: inactive

Question: How did the B-score turn out when `COc1ccc(OC)c(/C(C)=N\NC(=O)c2cc3cc(Cl)ccc3n2C)c1` was run?
Answer: 6.86 (active)

Question: Which B-score does the source give for `Cc1cc(C)c(NC(=O)CN2C(=O)NC(Cc3ccccc3)C2=O)c(C)c1` (stereo not given) here?
Answer: inactive

Question: For `CCOC(=O)N1CCN(C(=O)CSc2nc(C)nc3c2c(=O)n(C)c(=O)n3C)CC1`, which B-score is on record?
Answer: inactive

Question: For `Cc1nnc(NCCO)c2ccccc12`, which B-score is on record?
Answer: inactive

Question: With `CCCCOc1ccc(N(CC(=O)NC(C)C)C(=O)CCC(=O)Nc2ccccn2)cc1` as the compound, how does the B-score read?
Answer: inactive

Question: How did the B-score turn out when `Cn1c(-c2sc3cc(C(F)(F)F)cnc3c2-c2ccccc2)n[nH]c1=S` was run?
Answer: 9.48 (active)

Question: Which B-score does the source give for `Cc1cc(C)c(S(=O)(=O)N2CCOCC2)cc1C` here?
Answer: inactive

Question: Which B-score does the source give for `COc1ccc(C2=CC(c3cccc(OC)c3)n3nnnc3N2)cc1` (stereo not given) here?
Answer: inactive

Question: `C=C(C)c1cccc(C(C)(C)NC(=O)NCCN(CC)CC)c1` was tested. Which B-score did it give?
Answer: inactive

Question: For `NC(=O)c1ccc(Nc2ccc3nonc3c2[N+](=O)[O-])cc1`, which B-score is on record?
Answer: inactive

Question: With `CCCc1ccc(OCCNC(=O)c2ccco2)cc1` as the compound, how does the B-score read?
Answer: inactive

Question: With `S=c1nc(C23CC4CC(CC(C4)C2)C3)nc2sccn12` as the compound, how does the B-score read?
Answer: inactive

Question: For `Cc1ccc(NC(=O)c2cc3ccccc3o2)cc1`, which B-score is on record?
Answer: inactive

Question: How did the B-score turn out when `O=C(Nc1ccc(F)cc1)c1cc2c(s1)CCCC2` was run?
Answer: inactive

Question: For `CN1/C(=C\C(=O)c2oc3ccccc3c2N)C(C)(C)c2ccccc21`, which B-score is on record?
Answer: inactive

Question: How did the B-score turn out when `COc1cc(C2/C(=C(\O)c3ccc4c(c3)CC(C)O4)C(=O)C(=O)N2Cc2ccco2)ccc1O` (stereo not given) was run?
Answer: inactive

Question: With `CC1CCCC(C)N1/N=C/c1ccccc1OC(F)F` (stereo not given) as the compound, how does the B-score read?
Answer: inactive

Question: How did the B-score turn out when `Cc1ccc2c(C)c(C(=O)N(C)Cc3ccncn3)oc2c1C` was run?
Answer: inactive

Question: Which B-score does the source give for `O=C(Nc1ccccc1N1CCCC1)c1ccc2ccccc2c1` here?
Answer: inactive

Question: `COc1cc(C(F)(F)F)nc2c(Br)c(C(C)(C)C)nn12` was tested. Which B-score did it give?
Answer: 10.1 (active)

Question: With `Cc1ccccc1NC(=O)c1nn(-c2ccc(F)c(F)c2)ccc1=O` as the compound, how does the B-score read?
Answer: inactive
